From publication PMC4336329 (PLoS ONE, 2015) come the findings set out here.

Each structure is given as a SMILES string. Among all 310,000 compounds or so, about 2,200 (0.71%) showed an effect of 50% or more. Effects have a minus sign here. The sample as a whole holds a higher share of strong results than the screen did.

This assay deals with human ether-à-go-go-related gene (hERG) potassium channel (human, UniProt Q12809). As to the kind of experiment: primary screen, population patch clamp on CHO cells stably expressing hERG; higher = less effect of the substance.
Sequence of human ether-à-go-go-related gene (hERG) potassium channel (Q12809 whole entry, looked up): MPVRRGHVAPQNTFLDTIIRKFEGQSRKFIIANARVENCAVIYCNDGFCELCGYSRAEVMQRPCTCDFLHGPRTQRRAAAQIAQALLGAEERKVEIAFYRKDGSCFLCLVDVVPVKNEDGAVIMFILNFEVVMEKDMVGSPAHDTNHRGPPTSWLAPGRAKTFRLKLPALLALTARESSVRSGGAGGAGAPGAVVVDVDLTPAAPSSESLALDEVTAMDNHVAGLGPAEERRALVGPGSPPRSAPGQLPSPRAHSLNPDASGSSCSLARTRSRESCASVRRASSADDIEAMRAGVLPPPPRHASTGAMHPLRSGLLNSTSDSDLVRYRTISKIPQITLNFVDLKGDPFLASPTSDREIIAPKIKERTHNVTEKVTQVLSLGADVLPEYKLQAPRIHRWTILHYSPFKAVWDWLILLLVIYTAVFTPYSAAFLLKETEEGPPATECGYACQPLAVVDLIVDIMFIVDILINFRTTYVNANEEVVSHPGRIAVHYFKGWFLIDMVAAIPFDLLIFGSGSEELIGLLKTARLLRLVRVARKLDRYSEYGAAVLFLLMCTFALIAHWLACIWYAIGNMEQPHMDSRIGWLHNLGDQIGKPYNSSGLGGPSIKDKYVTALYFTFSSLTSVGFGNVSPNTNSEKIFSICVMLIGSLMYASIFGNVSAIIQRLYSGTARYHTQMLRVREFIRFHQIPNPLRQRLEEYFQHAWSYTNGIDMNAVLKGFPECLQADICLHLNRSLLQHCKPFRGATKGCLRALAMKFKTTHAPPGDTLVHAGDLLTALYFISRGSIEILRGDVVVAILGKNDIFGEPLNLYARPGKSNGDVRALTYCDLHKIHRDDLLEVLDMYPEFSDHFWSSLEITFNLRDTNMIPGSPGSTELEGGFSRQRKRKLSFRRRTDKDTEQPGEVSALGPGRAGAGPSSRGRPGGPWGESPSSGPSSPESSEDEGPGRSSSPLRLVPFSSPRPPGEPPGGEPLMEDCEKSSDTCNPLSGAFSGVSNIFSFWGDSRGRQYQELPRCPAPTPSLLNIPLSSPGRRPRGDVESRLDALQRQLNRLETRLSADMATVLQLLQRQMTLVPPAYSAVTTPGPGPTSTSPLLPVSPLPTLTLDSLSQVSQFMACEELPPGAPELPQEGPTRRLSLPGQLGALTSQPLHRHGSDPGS
With `CCN1C(=O)C(CC(=O)Nc2ccc(Cl)cc2)N(NC(=O)c2ccncc2)C1=S` (centres unmarked), the “hERG current change (%, negative = inhibition) at 1uM” value amounted to 12.2%.
The result for `COc1ccc(CCNC(=O)c2cccc([N+](=O)[O-])c2)cc1OC` reads 3.3%; that for `CCS(=O)(=O)N1Cc2ccccc2CC1C(=O)Nc1ncc(C)s1` (centres unmarked), 7.83%; that for `COc1ccc(C(=O)C2CCN(C(=O)c3ccc(C)cc3)CC2)cc1`, -47.7%.
Take `CSc1nc(-c2ccco2)cc(C(F)(F)F)c1C#N`: the “hERG current change (%, negative = inhibition) at 1uM” value amounted to 12%.
The result for `O=C(NCCCN1CCOCC1)c1sc2cc(Cl)ccc2c1Cl` reads 6.47%; that for `N=c1nc(N)nc2n1NC(c1ccc(F)cc1)=CS2`, -3.69%.
The result for `CN1/C(=C\C=C(C#N)C#N)C(C)(C)c2ccccc21` reads 2.94%; that for `Cc1ccc(/C=C/C(=O)N2CCCN(C(=O)/C=C/c3ccc(C)cc3)CC2)cc1`, -53.5%.
Then `CN1CCN(C(=O)/C(=C\c2ccc3c(c2)OCO3)NC(=O)c2cccs2)CC1`, with -75.6%; and `CCCCCCCN1C(Nc2ccccc2)=NC[C@@H]1Cc1ccccc1`, with -79.6%.
Consider `COc1ccc(Cc2noc(CN3CCCC(C(=O)c4cccs4)C3)n2)cc1OC` (centres unmarked), for which the “hERG current change (%, negative = inhibition) at 1uM” value worked out at 9.47%.
The result for `c1ccc(Cn2c(CNc3nc4ccccc4n3CCN3CCCCC3)nc3ccccc32)cc1` reads -5.91%; that for `CC(C)N(Cc1nc(-c2ccc(Cl)cc2)no1)C(=O)CN(C)S(=O)(=O)c1ccc(Cl)cc1`, -5.47%; that for `COc1ccc(/C=C/CN2CCC(n3nccc3NC(=O)C3CCCC3)CC2)cc1`, -92.1%.
Turning to `CCCCN(CC)Cc1c(C)[nH]c2c(ccc3ccccc32)c1=O`, the “hERG current change (%, negative = inhibition) at 1uM” value is -49.6%.
Regarding `CC(C)CN1CCN(Cc2cccn2-c2ccccn2)CC1CCO` (centres unmarked), the “hERG current change (%, negative = inhibition) at 1uM” value turned out to be -18.8%.
The result for `Cc1ccc(=O)n(C(C(=O)NCc2ccco2)C(=O)c2ccc(F)cc2)c1` (centres unmarked) reads 6.1%; that for `Cc1ccc(C(=O)N/C(=C\c2ccccc2)C(=O)NCc2cccnc2)cc1`, -41.8%; that for `CCOC(=O)c1c(CN2CCCCC2)n(C)c2cc(Br)c(OC)cc12`, 9.14%.
The result for `O=C(OCc1ccc([N+](=O)[O-])cc1)C1CC(=O)N(CCc2ccccc2)C1` (centres unmarked) reads -56.3%; that for `CCN(CC)S(=O)(=O)c1cccc(C(=O)Nc2ccccc2)c1`, -0.175%.
Then `COCCN(CC1CCCN(C2Cc3ccccc3C2)C1)C(=O)CCSC` (centres unmarked), with -4.27%; and `CCOCCCN(C)C1CCN(C(=O)c2oc3ccccc3c2NC(=O)Cc2ccc(F)cc2)CC1`, with -85.2%; and `Cc1cc(C)nc(N2CCC(C(=O)NCc3ccco3)CC2)n1`, with 1.22%.
Consider `O=C(O)C(=O)O.c1ccc(COc2ccc(OCCCNC3CCCC3)cc2)cc1`, for which the “hERG current change (%, negative = inhibition) at 1uM” value is on record as 8.41%.
The result for `CC1(c2nnc(-c3ccncc3)o2)CC(c2ccccc2)=NO1` (centres unmarked) reads 16.4%.
The result for `O=C(COc1ccc([N+](=O)[O-])cc1)Nc1ccc(S(=O)(=O)N2CCOCC2)cc1` reads -55.1%; that for `CC(C)CCNC1=CC(=O)CC(c2ccccc2)C1` (centres unmarked), -0.257%.
The result for `CSCCC(=O)N(C)CC1CCCN(CCc2cccc(C(F)(F)F)c2)C1` (centres unmarked) reads -55.1%; that for `Cc1ccccc1CC1CCN(CCCNC(=O)Nc2ccccc2)CC1`, -34.1%.
In the case of `CCN(CCCNC(=O)CCn1c(=S)[nH]c2cc3c(cc2c1=O)OCO3)c1cccc(C)c1`, the “hERG current change (%, negative = inhibition) at 1uM” value is 11.5%.
With `Cc1ccc(C)c(Nc2ncnc(N)c2[N+](=O)[O-])c1`, the “hERG current change (%, negative = inhibition) at 1uM” value turned out to be 9.83%.
Regarding `Cn1nnnc1SCC(=O)NC(C)(C)C`, the “hERG current change (%, negative = inhibition) at 1uM” value was found to be 7.36%.
Regarding `CCOc1ccccc1NC(=O)C(NCC1(N2CCCCC2)CCCCC1)c1ccccc1.O=C(O)C(=O)O` (centres unmarked), the “hERG current change (%, negative = inhibition) at 1uM” value is listed as -57.4%.
The result for `Cc1occc1C(=O)N1CCN(c2ccc([N+](=O)[O-])cc2)CC1` reads -45.8%; that for `CCN(CC)c1ccc(C2NC(=O)NC(C)=C2C(=O)Nc2ccccc2)cc1` (centres unmarked), 17.3%.
For `CCOC(=O)c1ccc(NC(=S)N(CCCN2CCCCC2)Cc2ccco2)cc1`, the “hERG current change (%, negative = inhibition) at 1uM” value is listed as -71.3%.
Turning to `COc1cc(S(=O)(=O)N2CCN(C)CC2)ccc1Cl`, the “hERG current change (%, negative = inhibition) at 1uM” value worked out at 14.8%.
For `CCC(C)Nc1nc(-c2ccccn2)nc2ccccc12` (centres unmarked), the “hERG current change (%, negative = inhibition) at 1uM” value stood at -11.6%.
For `Cc1cccn2c(=O)c3cc(C#N)c(=O)n(CCCN4CCOCC4)c3nc12`, the “hERG current change (%, negative = inhibition) at 1uM” value is listed as -21.2%.
Then `N=c1c(S(=O)(=O)c2ccc(Cl)cc2)cc2c(=O)n3ccccc3nc2n1CC1CCCO1` (centres unmarked), with 6.52%; and `CC(=O)Nc1ccc(N2CCC(C)CC2)c([N+](=O)[O-])c1`, with 7.46%; and `CCc1ccc(NC(=O)CCn2nc(C)c(S(=O)(=O)N3CCCCC3)c2C)cc1`, with 4.67%.
Then `O=C(NNC(=O)c1cccs1)c1ccccc1`, with 5.51%; and `COc1ccc2nc(C)cc(N3CCC(C(N)=O)CC3)c2c1`, with -2.62%; and `CN1CCN(c2ccc([N+](=O)[O-])cc2C(=O)c2ccccc2)CC1`, with -17.5%.
In the case of `COc1cccc(CN2CCCN(S(=O)(=O)c3ccc(Br)cc3)CC2)c1`, the “hERG current change (%, negative = inhibition) at 1uM” value is on record as -22.3%.
Then `CC(C)(Oc1ccc(Cl)cc1)C(=O)N1CCN(c2ccccn2)CC1`, with -1.81%.
For the compound `COc1ccc(NC(=O)NCCCN2CCc3ccccc3C2)cc1`, the “hERG current change (%, negative = inhibition) at 1uM” value was -69.5%.
The result for `CN(c1ccccc1)c1nc(N)c([N+](=O)[O-])c(N2CCCCC2)n1` reads 7.57%; that for `Cc1ccc(CN2CCN(Cc3cnc(C)s3)CC2CCO)cc1` (centres unmarked), -0.701%; that for `CCOC(=O)C1=C(N)OC2=C(C(=O)CC(C)(C)C2)C1c1ccco1` (centres unmarked), -7.98%.
Turning to `CCCCCCCNC(=O)C1(CC2CC(c3cccc(Br)c3)=NO2)CCN(C(=O)OC(C)(C)C)CC1` (centres unmarked), the “hERG current change (%, negative = inhibition) at 1uM” value is on record as 4.2%.
The result for `Cn1c(CCN2CCCCC2)nc2cc(NS(=O)(=O)c3ccc(F)cc3)ccc21` reads -57.5%.
The result for `CCCn1c(N2CCN(CC(=O)NCc3cccs3)CC2)nc2ccccc21` reads -62.7%; that for `COC(=O)[C@@H](NC(=O)c1ccccc1)[C@@H](C)O`, 5.85%.
For the compound `COc1ccc([N+](=O)[O-])cc1N(CC(O)CN1CCCCC1)S(=O)(=O)c1ccccc1` (centres unmarked), the “hERG current change (%, negative = inhibition) at 1uM” value is given as 2.16%.
The result for `COCCn1c(=N)c(C(=O)NCCc2ccccc2)cc2c(=O)n3cccc(C)c3nc21` reads -86.1%; that for `CC(=O)OCCNc1cc(SC(C)C)c2nonc2c1[N+](=O)[O-]`, 3.63%; that for `Cc1cc(C)c2[nH]c3nc(SCC(=O)O)nnc3c2c1`, 16.7%.
Then `CCC(=O)c1ccc(N2CCN(C(=O)COc3ccc(F)cc3)CC2)c(F)c1`, with -71.3%; and `COc1ccc(N2CCN(C(=O)c3oc4ccccc4c3NC(=O)Cc3cccc(OC)c3)CC2)cc1`, with 3.16%.
As for `O=C(CC1Sc2ccccc2NC1=O)NNC(=O)Nc1ccc(Cl)cc1` (centres unmarked), the “hERG current change (%, negative = inhibition) at 1uM” value is reported as 9.26%.
The result for `COc1c(/C=N/NC(=O)c2ccccc2O)c(CCN(C)C(C)=O)cc2c1OCO2` reads 8.13%.
As to `COc1ccc(CCc2nc(-c3cccs3)no2)cc1`, the “hERG current change (%, negative = inhibition) at 1uM” value was 5.28%.
The result for `CCCN1CCC(=O)N([C@H](CSc2ccc(C)cc2)c2ccccc2)CC1` reads -76.3%; that for `Cc1cccc(C)c1NC(=S)NN(Cc1ccccc1)c1ccccc1`, 10.3%.
The result for `Cc1ccc2cc(CN(CC3CCCO3)C(=S)Nc3ccccc3)c(=O)[nH]c2c1C` (centres unmarked) reads 13.3%.
Then `Cc1nc(Nc2ccc3c(c2)OCCO3)c2c(C)c(C)sc2n1`, with -8.61%; and `Cc1ccc(C)c(-n2ccnc2SCC(=O)O)c1`, with 14.4%.
For `CCN1CCN(CCc2nc3cc(NC(=O)COc4ccccc4)ccc3n2C)CC1`, the “hERG current change (%, negative = inhibition) at 1uM” value is 0.262%.
With `CSc1ccc(CN2CCCC(CNC(=O)c3ccc(F)cc3)C2)cc1` (centres unmarked), the “hERG current change (%, negative = inhibition) at 1uM” value is listed as -59%.
The result for `Br.CCOC(=O)c1c(CSC(=N)N)n(C)c2cc(Br)c(OC(C)=O)cc12` reads -36.7%; that for `O=C(CNC(=O)c1ccccc1F)NCCc1ccc(Cl)cc1Cl`, 7.52%; that for `Cl.c1ccc(Cn2nnnc2CN2CCCC2)cc1`, 10.1%.
Regarding `CN(CCc1ccccc1)C1CCCN(S(=O)(=O)c2cccc(F)c2)C1` (centres unmarked), the “hERG current change (%, negative = inhibition) at 1uM” value is given as -2.76%.
Then `COc1ccccc1CNC(=O)C(CCSC)NS(=O)(=O)c1ccc2c(c1)oc(=O)n2C` (centres unmarked), with 15.7%; and `O=S(=O)(Nc1cccc(-c2ccc(N3CCCCCC3)nn2)c1)c1cccc(F)c1`, with 14.3%; and `CC[n+]1c(/C=C2\C=C(C)CC(C)(C)C2)sc2ccccc21.[I-]`, with -4.87%.
Then `Nc1[nH]c(N=NC(=O)c2ccccc2)c2ccccc12`, with 10.1%; and `Cc1ccc(S(=O)(=O)N2CCN(C(=O)c3nn(C(C)C)c(=O)c4ccccc34)CC2)cc1C`, with 5.96%.
Then `CCCn1c(N2CCN(C(=O)/C=C/C(=O)O)CC2)nc2ccccc21`, with 14.7%; and `CC(Sc1nnc(Nc2ccccc2F)s1)C(=O)NC1CC1` (centres unmarked), with 3%.
Regarding `Cn1c(C(=O)NCCCN2CCCCC2)cc2sccc21`, the “hERG current change (%, negative = inhibition) at 1uM” value stood at -13.7%.
The result for `O=C(Nc1ccc(F)cc1)C1CC2CCC1C2` (centres unmarked) reads 12.7%.
Take `CCCCN(C)C(=S)Nc1ccc2nc(N3CCN(CC)CC3)cc(C)c2c1`: the “hERG current change (%, negative = inhibition) at 1uM” value is listed as -46.4%.
Take `CC(C)(C)c1ccc(S(=O)(=O)N2CCC(c3nc4ccc(Cl)cc4[nH]3)CC2)cc1`: the “hERG current change (%, negative = inhibition) at 1uM” value is on record as 7.6%.
The result for `COc1ccc(/C=N/NC(=O)c2cccnc2)cc1CN1CCc2cc(OC)c(OC)cc2C1C` (centres unmarked) reads 1.82%.
